Screens as filed in PubChem BioAssay.
In the library only some 3.3% were active in any assay of this set; here they are far more common.
PI5P4K alpha inh: qHTS for Inhibitors of phosphatidylinositol 5-phosphate 4-kinase (PI5P4K) | Phosphatidylinositol 5-phosphate 4-kinase type-2 alpha (Homo sapiens), P48426 | PI5P4Kalpha enzyme, ADP-Glo luminescence, 60 min; hits give low values | max response, % | actives 1.2% (n = 330,000) | AID 652105, 2013; active = max response of -50% or lower; inconclusive = between -30% and -50%; inactive = -30% or higher; note: value at the top dose of about 77 µM; % is set by controls: 0 for no effect and ±100 for the full control effect
Target sequence (P48426 whole entry, looked up): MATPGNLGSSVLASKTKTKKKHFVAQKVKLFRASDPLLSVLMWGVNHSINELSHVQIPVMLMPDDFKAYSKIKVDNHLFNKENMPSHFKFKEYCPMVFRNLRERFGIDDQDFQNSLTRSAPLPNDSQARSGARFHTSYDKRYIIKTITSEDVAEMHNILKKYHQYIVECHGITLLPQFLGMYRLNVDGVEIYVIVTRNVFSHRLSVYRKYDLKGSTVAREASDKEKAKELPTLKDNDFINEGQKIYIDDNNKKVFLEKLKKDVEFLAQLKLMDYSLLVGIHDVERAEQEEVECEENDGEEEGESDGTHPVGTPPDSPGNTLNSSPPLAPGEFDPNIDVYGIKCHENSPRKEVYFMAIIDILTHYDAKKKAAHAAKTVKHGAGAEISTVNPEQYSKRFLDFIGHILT
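Reactions run in 0.038 M HEPES pH 7.4, 0.28 mM EGTA, 0.1% CHAPS and 5% DMSO, with PI5P4Kalpha, substrate, compound and 5 microM ATP final, one hour at room temperature. Readout is ADP-Glo luminescence.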
D3 antag: qHTS of D3 Dopamine Receptor Antagonist: qHTS; AID 652054, 2013; D3R cells, DiscoveRx beta-arrestin luminescence, antagonist mode; hits give low values; D(3) dopamine receptor (Homo sapiens), P35462; actives 2.5% (n = 360,000); max response, negative = inhibition, %; in the data active = max response below about -50%; inconclusive = no clear call, values can overlap the other calls; note: % is set by controls: 0 for no effect and ±100 for the full control effect
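Cells plated overnight at 1500 cells/well, then exposed to library compounds with dopamine controls for 90 minutes at 37 degrees C. DiscoveRx reagent added for 30–60 minutes at room temperature; luminescence read, quantitative HTS format.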
DRD3 agonist: qHTS of D3 Dopamine Receptor Agonist: qHTS | D(3) dopamine receptor (Homo sapiens), P35462 | D3R DiscoveRx beta-arrestin cells, luminescence, 90 min | actives 0.58% (n = 410,000) | max activation, %; in the data active = max activation above about 30%; note: 0% is about no effect
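Agonist mode: compounds and dopamine controls were applied to plated cells for 90 min at 37 degrees C after an overnight attachment at 1500 cells/well. Luminescent read-out followed 30 - 60 minutes at room temperature with DiscoveRx detection reagent.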
PI4K2A inh: qHTS for small molecular inhibitors of PI4K2A. Phosphatidylinositol 4-kinase type 2-alpha (Homo sapiens), Q9BTU6. purified PI4K2A, ADP-Glo luminescence, 1 h; hits give low values. activity change, negative = inhibition, % at 76.9 µM. actives 0.13% (n = 420,000). AID 1346378, 2018; in the data active = activity change below about -50%; inconclusive = mostly about -30% to -49%;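 note: -100% = wells without enzyme as full effect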
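ADP-Glo luminescence measured ADP generated by PI4K2A enzyme (4 ug/mL before mixing) with 1.2 mM PI substrate (pre-mix) and 300 microM ATP (pre-mix). Tris pH7.5 buffer with MgCl2, Triton X-100; 1 h reaction at ambient temperature.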
LDHA inh: qHTS assay for inhibitors of human lactate dehydrogenase; L-lactate dehydrogenase A chain (Homo sapiens), P00338; actives 0.15% (n = 480,000); purified LDHA, NADH/diaphorase-resazurin fluorescence; hits give low values; activity change, % (values are at about 110 or 230 µM); in the data active = activity change below about -30%; inconclusive = mostly about -25% to -30%;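 note: plate controls were DMSO wells for no effect and wells without enzyme for full effect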
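Enzyme activity of human lactate dehydrogenase 5 (2 nM; 0.06 mM NADH, 0.2 mM pyruvate, 5 min, RT) is measured via a resazurin/diaphorase fluorescence readout of residual NADH.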
Active calls of the source: *; u = inconclusive; x = no result shown.

SMILES | PI5P4K alpha inh | D3 antag | DRD3 agonist | PI4K2A inh | LDHA inh
CCOC(=O)c1c(-c2ccc(F)cc2)csc1NC(=O)c1cccc(OC)c1 | x | x | x | x | -1
Cc1csc2ncnc(N3CCN(C(=S)Nc4ccc(F)cc4F)CC3)c12 | -6 | 19 | 41* | 0 | -6
Cc1ccc(NC(=O)c2nc[nH]c2C(=O)NCCCCCCNC(=O)c2[nH]cnc2C(=O)Nc2ccc(C)cc2)cc1 | 10 | -3 | 1 | -2 | -8
Cc1cc(=O)n2c(n1)NC(Nc1ccc(F)cc1)=NC2c1cccs1 (configuration not stated) | x | x | x | x | -37*
O=c1[nH]c(CSc2nnc(NCCCN3CCOCC3)s2)nc2cc(Cl)ccc12 | 0 | -63* | -2 | -3 | 0
COC(=O)[C@@H]1OC(=O)[C@H]2O[C@@]23[C@@]1(C)CC[C@@H]1[C@@]2(C)C=CC(=O)OC(C)(C)[C@@H]2CC(=O)[C@]13C | 9 | 0 | 46* | -3 | -1
C/C(=N/NC(=O)c1cccs1)c1c(C)[nH]n(-c2nc3ccccc3s2)c1=O | u | u | -10 | -66* | -11
COc1ccc(C(=O)N(C)CC2CCN(CCc3cccc(C(F)(F)F)c3)CC2)cc1C | 1 | -77* | -27 | 0 | 2
CSc1nc2n(n1)C(c1cc(Br)ccc1F)C(C(=O)N(C)C)=C(C)N2 (configuration not stated) | x | -70* | 2 | 0 | -2
Cc1[nH]c2ccc(C(=O)NCCCN3CCCCC3)cc2c1C | 4 | u | 0 | -3 | 1
Nc1nc(NCc2ccc(Cl)cc2)nc(NCCO)c1[N+](=O)[O-] | -57* | 2 | -4 | 2 | -7
O=C(CN1CCCCC1)Nc1cccc(Br)c1 | 0 | -63* | -16 | 9 | -6
COC1=C(Br)C(=O)c2nc(C)ccc2C1=O | -68* | -119* | -17 | u | 19
CC(O)(c1ccccc1)c1nc(-c2cc3ccccc3o2)cs1 (configuration not stated) | 32 | -58* | -11 | 0 | -1
CSc1nc2ccc(S(=O)(=O)N(C)C)cc2s1 | -2 | 15 | -6 | 0 | -7
Cc1ccc2c(c1)-c1c(cnn1CC(=O)O)CO2 | -8 | 27 | -4 | 5 | -4
C=CCOc1c(CNc2ccc3[nH]c(=O)[nH]c3c2)cccc1OC | -23 | 7 | 6 | -5 | 32
Cc1cc(Cl)ccc1NS(=O)(=O)c1ccccc1C#N | x | x | x | x | -4
O=C(CNCc1ccccc1Cl)Nc1ccccc1N1CCCCC1 | 3 | -60* | -24 | -3 | -17
CC(C)CNC(=O)CSc1nc2scc(-c3ccccc3)c2c(=O)[nH]1 | -14 | 15 | 48* | -4 | 0
COc1ccc(C(=O)/C=C/c2ccccc2F)cc1CSCC(=O)O | x | x | x | x | 1
OCCC1CN(Cc2cccs2)CCN1Cc1ccccc1 (configuration not stated) | 2 | -24 | -19 | 4 | -12
CCCSc1nc(=O)c2c(n1C)NC(=O)CC2c1ccc(C)cc1C (configuration not stated) | x | x | x | x | 0
Cc1ccc(C(NC(=O)Cn2nc(C)c3ccccc3c2=O)C2CC2)cc1 (configuration not stated) | x | x | x | x | 7
C#CCOCCOCCOCCNc1nc(N2CCN(C(=O)CCCCCCCCCCNC(=O)[C@H](CCCCN)n3cc(CCO)nn3)CC2)nc(N2CCN(C(=O)CCCCCCCCCCNC(=O)[C@H](CCCN=C(N)N)n3cc(C[C@@H](C)CC)nn3)CC2)n1 | -66* | u | 6 | -2 | 10
SMILES | PI5P4K alpha inh | D3 antag | DRD3 agonist | PI4K2A inh | LDHA inh
C=CC[C@H](CC(=O)N(CCO)Cc1ccccc1)C(=O)N[C@H](C)COC(=O)[C@@H](CC=C)Cc1ccc(F)cc1 | 0 | 24 | 7 | 1 | 0
CN(C)CCN(Cc1ccccc1)C(=O)c1[nH]c(C(F)(F)F)nc1-c1ccccc1 | 1 | 0 | 39* | 1 | -6
Cc1nc2cc(NS(=O)(=O)c3cccc(F)c3)ccc2o1 | x | x | x | x | 34
COc1ccc(N2CCN(CCCNC(=O)c3cc4sccc4n3C)CC2)cc1 | x | -57* | -64 | -6 | -5
Cc1ccc(-c2nc(C(Cl)Cl)c3ccccc3n2)cc1 | 33 | -60* | -17 | -1 | -2
C/C(CCC(C)C)=N\Nc1ccc(S(N)(=O)=O)cc1[N+](=O)[O-] | 5 | -58* | -8 | 4 | 1
